Compounds with a hit are over-represented: about 1.8% of the library has one in this group of screens.
SSB-PriA inh: inhibitors of Klebsiella pneumoniae PriA binding to SSB C-terminal tail, primary screen, biochemical, AlphaScreen; AlphaScreen SSBct-PriA binding, biotinylated peptide; inhibition, % at 33 µM; PriA–SSB C-terminal tail interaction (Klebsiella pneumoniae); 430,000 tested, 0.6% active; AID 1272365, 2023; in the data active means inhibition mostly above about 37%, no sharp cut-off; inactive means mostly below about 20%;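 further: plate controls were negative control peptide for no effect and reference peptide for full effect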
RN4220 kill: growth inhibition of S. aureus RN4220, primary screen, OD600. 16 h. inhibition, % (no concentration beside the values). 330,000 tested, 0.33% active. AID 1259311, 2017; in the data active means inhibition above about 85%;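 further: plate controls were untreated cells for no effect and reference antibiotic for full effect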
ugtP null kill: growth inhibition of ugtP-null S. aureus, primary screen, RN4220 ugtP deletion, OD600. 16 h. growth inhibition, % (no concentration beside the values). 330,000 tested, 0.54% active. AID 1259309, 2017; in the data active means growth inhibition above about 68%;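 further: plate controls were untreated wells for no effect and antibiotic for full effect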
Mtb hypoxia rep: PubChem AID 1159583. fluorescence inhibition, % (concentration not given with the values). 300,000 tested, 0.1% active. M. tuberculosis hypoxia-regulated fluorescent reporter, fluorescence; in the data active means fluorescence inhibition mostly above about 23%, no sharp cut-off; inactive means mostly below about 17%
VHR inh abs: VHR1 phosphatase inhibitors, primary screen, biochemical, absorbance, uHTS | 290,000 tested, 0.52% active | recombinant VHR phosphatase, pNPP absorbance | Dual specificity protein phosphatase 3 (Homo sapiens), P51452 | inhibition, % at 13.3 µM; in the data active means inhibition above about 50%
Target sequence (P51452 whole entry, looked up): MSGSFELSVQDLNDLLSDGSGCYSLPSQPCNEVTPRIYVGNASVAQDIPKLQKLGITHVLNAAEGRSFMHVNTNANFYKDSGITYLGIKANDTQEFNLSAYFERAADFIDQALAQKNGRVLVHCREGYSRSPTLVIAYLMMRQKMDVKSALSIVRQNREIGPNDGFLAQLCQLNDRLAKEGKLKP
PfHsp40 yeast: rescue of yeast from PfHsp40 toxicity, primary screen, S. cerevisiae, ATP luminescence; S. cerevisiae expressing PfHsp40, growth rescue; growth rescue, % at 12.5 µM; 340,000 tested, 0.68% active; AID 504582, 2011; in the data active means growth rescue above about 28%, passing the limit was not always enough;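 further: yeast W303a lacking pdr1 and pdr3 grown in galactose medium; growth measured after three days at 30 °C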
* = called active by the depositor; i = inactive; · = no result shown.

SMILES	SSB-PriA inh	RN4220 kill	ugtP null kill	Mtb hypoxia rep	VHR inh abs	PfHsp40 yeast
CCCNC(=O)c1ccc2c(=O)c(O)c(-c3ccc(F)cc3)[nH]c2c1	7	11	8	9	26	199*
O=S(=O)(NCc1cnn2ccccc12)c1ccc2c(c1)CCCC2	-4	·	·	·	·	·
CC(=O)NC(Cc1cc(C)ccc1C)C(=O)N1CCN(C(=O)c2ccccc2Br)CC1 (configuration not stated)	-9	0	-2	4	-4	-1
COC(=O)c1ccccc1NC(=O)C12CCC(C)(C(=O)C1Br)C2(C)C (configuration not stated)	-9	·	·	·	·	·
O=C(Cn1nnc2ccccc21)N1CCN(c2ccc(-n3cncn3)nn2)CC1	-2	·	·	·	·	·
O=C1NC(=S)SC1=Cc1ccc(N(CCCl)CCCl)cc1	6	87*	80	19	·	-1
O=C(COC(=O)c1ccc([N+](=O)[O-])o1)NC1CCCc2ccccc21 (configuration not stated)	-15	5	3	2	·	262*
C(=Cn1nnc2ccccc21)c1ccccn1	·	10	4	13	·	·
O=C(CSc1ccc(-c2ccccn2)nn1)NCCc1ccccc1	81*	·	·	·	·	·
CCc1cc(=O)oc2cc(OC(C)C(=O)NCCCn3ccnc3)ccc12 (configuration not stated)	3	5	1	9	44	0
Cc1ccc(N(CC(=O)N2CCCC2)S(C)(=O)=O)cc1C	-3	1	13	15	58*	-1
COc1ccc(C(=O)CSc2cc(C)[nH]c(=O)n2)cc1	-4	6	-11	-3	50*	-1
CON(C)C(=O)C1CCNCC1	-7	·	·	·	·	·
O=C(NCCc1ccccc1)c1ccc(CS(=O)(=O)Cc2ccc(F)cc2)o1	-13	0	0	-5	12	-2
CCCc1sc(NN=Cc2ccccn2)nc1-c1ccc(F)cc1	41*	5	-33	-4	·	·
CCOc1ccc(-c2nc(CSc3nc4ccccc4c(=O)n3C(C)C)c(C)o2)cc1	-9	·	·	·	·	·
CCOc1ccc(CC(=O)Nc2nccs2)cc1OCC	0	·	·	·	6	38*
O=C(c1ccc(S(=O)(=O)N2CCOCC2)cc1)N(C(=O)N1CCCCC1)c1cccc(Cl)c1	5	·	·	·	·	·
Cn1c(-c2ccc(C#N)cc2)c(C#Cc2ccccc2)c2ccccc21	-26	·	·	·	·	-1
Oc1ccccc1-c1nc2ccccc2nc1-c1ccccc1	24	5	12	-10	1	1
COc1cc(Nc2ccc(NC(=O)CCc3ccccc3)cc2)nc(C)n1	-4	·	·	·	·	·
CC(=O)Nc1ccc(C(C)=NNC(=O)C2CC2c2ccccc2)cc1 (configuration not stated)	-6	6	1	3	·	·
O=[N+]([O-])c1ccc(C=NN=Cc2ccc([N+](=O)[O-])o2)o1	-3	4	0	26	·	·
Cn1c(CNc2ccc(Cl)cc2)nnc1SCc1ccccc1	-7	-8	-3	9	29	143*
Cc1[nH]c2ccccc2c1/C=N/NC(=O)c1ccc(N)cc1	·	·	·	·	58*	1
SMILES	SSB-PriA inh	RN4220 kill	ugtP null kill	Mtb hypoxia rep	VHR inh abs	PfHsp40 yeast
COc1cccc2sc(Nc3nc(-c4nc5ccccc5s4)cs3)nc12	-12	·	·	·	·	·
N=c1c2c(ncn1CCCO)Oc1c(ccc3ccccc13)C2c1ccccc1 (configuration not stated)	2	-6	-12	-2	9	1
CC(=NNC(=O)c1ccccc1F)c1ccccn1	51*	9	-2	-7	·	·
O=C(CSc1cccc2cccnc12)N/N=C/c1ccc(O)cc1	i	·	·	·	23	-1
CCC(c1ccc(O)cc1)C(CC)c1ccc(O)cc1 (configuration not stated)	1	-23	-12	-3	·	85*
Cc1ccc(-c2cc3ccccc3nc2N2CCOCC2)cc1	-15	-3	91*	-2	-6	12
CCCOc1cc(Nc2ccc(NC(=O)c3c(F)cccc3F)cc2)nc(C)n1	-6	·	·	·	·	·
Cn1ccnc1SCC1CCN(C(=O)c2cccs2)CC1	35*	·	·	·	·	·
CCC(=O)c1ccc(Oc2nc(-c3ccccc3)nc3sc(-c4ccccc4)cc23)cc1	-20	·	·	·	·	·
O=C(Nc1ccc(OCC(F)(F)C(F)F)c(C(F)(F)F)c1)c1ccccc1	-12	-12	-5	·	·	3
Cc1ccc(C)c(N2CCN(C(=O)c3ccc(CS(=O)Cc4cccc(Cl)c4)o3)CC2)c1 (configuration not stated)	16	1	98*	1	2	9
C[n+]1cn(/N=C/c2ccccc2)c2ccccc21	·	·	·	·	54*	-1
Cc1ccc(Nc2ccc(-n3ccnc3)nn2)cc1C	-4	-10	-20	-1	26	66*
CCn1ccnc1CN(C)C(=O)c1cc(COc2ccc(OC)c3ccccc23)on1	39*	-1	-16	0	21	1
O=C(CCC1CCN(Cc2ccc(Cl)cc2)CC1)NC1CC1	-4	0	-2	19	70	-1
Cc1ccc(-c2csc(NN=C/C=C/c3ccccc3)n2)cc1	6	2	3	·	·	·
O=C1CCC(=O)N1c1ccc(S(=O)(=O)NCc2ccco2)cc1	-2	·	·	·	·	·
c1ccc(-c2ccc3c(c2)NCCN3)cc1	-9	4	-14	0	52*	0
CCCn1c(C(=O)OC)cc2c1ccn2-c1ccc(F)cc1	-9	15	97*	18	7	2
CCCC(=O)N(c1ccc2oc(C)c(C(=O)OC)c2c1)S(=O)(=O)c1ccc(F)cc1C	-7	·	·	·	·	·
CN(CC(=O)Nc1ccc(Cl)cc1)C(=O)c1ccc(N2CCCC2=O)cc1	-9	1	10	4	·	2
O=c1[nH]c2cc3c(cc2c(=O)n1Cc1nc(-c2cccc(Cl)c2)no1)OCO3	-6	·	·	·	·	·
Cc1cc(C)nc(NC(N)=NCCc2ccccc2)n1	-3	7	-4	16	·	1
CCc1c(C)sc(NC(=O)Cn2nc(C)c([N+](=O)[O-])c2C)c1C(N)=O	1	2	4	8	53*	-1
COc1ccccc1OCC(=O)NC[C@H]1CCCN1c1ccccc1	21	·	·	·	·	·
SMILES	SSB-PriA inh	RN4220 kill	ugtP null kill	Mtb hypoxia rep	VHR inh abs	PfHsp40 yeast
O=C(NCCCn1ccnc1)C(=O)NCC1OCCN1C(=O)c1ccc2c(c1)OCO2 (configuration not stated)	71*	·	·	·	·	·
Cc1cccn2c(=O)c(/C=C(\C#N)C(=O)NCc3ccco3)c(N3CCCC(C)C3)nc12 (configuration not stated)	-3	14	-15	11	55*	-1
Cc1ccccc1C(=O)Nc1nc(-c2cc(Cl)ccc2Cl)cs1	-7	·	·	·	·	·
COc1ccc(-c2nnc(NC(=O)c3ccc([N+](=O)[O-])o3)o2)c(OC)c1	0	2	96*	·	8	-1
CCOC(=O)c1cnc(-n2nc(C)cc2C)nc1NC1CCCCC1	-8	13	-8	-4	19	92*
COc1cc(OC)c2c(-c3ccccc3)cc(=O)oc2c1C(CCN1CCN(c2ccccc2)CC1)c1ccc(N(C)C)cc1 (configuration not stated)	55*	27	-19	0	11	1

Screening results deposited in PubChem BioAssay by several laboratories.
